Rows were chosen to be rich in hits. Some 2.1% of all compounds tested hit in one or more screens of this group.
KKLEB tox = cytotoxicity in KKLEB CF airway cells, primary screen, cytotoxicity control for CF NF-kB inhibitor project, cell-based, uHTS, fluorescence assay plates. KKLEB CF airway cells viability, ATPlite luminescence, overnight; hits give low values; cells stimulated with P. aeruginosa culture filtrate. activity change (cytotoxicity), % at 5 µM. 360,000 compounds, 0.36% hits. AID 602141, 2011;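 active = corrected activity change at or below -50% at 5 µM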
PAX8 reporter = inhibitors of PAX8-driven TPO luciferase reporter, primary screen, RMG-I cells, single concentration | SteadyGlo, 24 h | inhibition, % at 12.6 µM | 360,000 compounds, 1.2% hits | AID 652154, 2013;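 active = mean replicate inhibition at least 60% with every replicate also reaching 60%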;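 note: luciferase light reporting Pax8 driven TPO promoter activity; plate controls were median of neutral control wells for no effect and mitoxantrone controls for full effect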
EWS-Fli block = EWS/Fli-driven NR0B1 reporter inhibitors, primary screen, A673 cells, NR0B1 luciferase, luminescence, MLPCN library; AID 651661, 2012; viability-normalised; inhibition, % at 12.6 µM; 350,000 compounds, 0.67% hits;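 active = mean inhibition of at least 50% after viability correction, with every replicate also passing that limit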;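 note: firefly luciferase signal divided by Alamar Blue viability fluorescence both relative to DMSO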
CF NFkB block = inhibitors of PAF-induced NF-kB signaling, primary screen, cell-based, GFP fluorescence, uHTS; AID 588850, 2011; KKLEB NF-kB-GFP reporter, GFP fluorescence overnight; 360,000 compounds, 0.86% hits; inhibition, % at 5 µM;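 active = at least 50% inhibition at 5 µM, scaled per plate between neutral and stimulator controls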;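 note: PAF is a Pseudomonas aeruginosa culture filtrate used as stimulus; plate controls were PAF-stimulated DMSO wells for no effect and unstimulated DMSO wells for full effect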
HIF-2a block = HIF-2a reporter inhibitors, primary screen, luminescence, 786-0 RCC cells; 786-0 RCC cells HIF-2a reporter, luciferase luminescence, overnight; inhibition, % at 18.8 µM; 360,000 compounds, 0.72% hits; AID 624352, 2012;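 active = inhibition of the luminescence signal of 40% or more relative to plate controls, in a single-dose primary screen at 18.75 µM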
Numbers without * were called inactive; . = no result shown.

SMILES | KKLEB tox | PAX8 reporter | EWS-Fli block | CF NFkB block | HIF-2a block
COc1ccc2c3c([nH]c2c1)[C@H](CO)N(CC1CC1)CC31CN(C(=O)c2ccccc2F)C1 | . | . | -1 | . | .
C[C@@H](NC(=O)C[C@@H]1CC[C@@H]2[C@H](COC[C@H](O)CN2Cc2cc(F)ccc2F)O1)c1ccccc1 | . | 68* | 5 | . | .
Cc1ccc(S(=O)(=O)Nc2ccc3c(c2)CC(=O)N([C@H](C)CO)C[C@@H](C)[C@H](CN(C)C(=O)NC(C)C)O3)cc1 | . | -7 | -6 | . | .
Cc1ccc(C)c(-c2cc(C(=O)Nc3cccc(C(=O)O)c3)c3ccccc3n2)c1 | 5 | 83* | 4 | -4 | -3
CC1(C)CN(O)CCN1O | 5 | 17 | 73* | -9 | 10
C[C@H](CO)N1C[C@H](C)[C@@H](CN(C)C(=O)Nc2ccc(C(F)(F)F)cc2)OCCCC[C@H](C)Oc2ccc(NS(=O)(=O)c3ccc(Cl)cc3)cc2C1=O | . | 69* | 2 | . | .
COc1ccccc1-c1ccc2c(c1)[C@H]1[C@H](CCN1S(=O)(=O)c1cn(C)cn1)[C@H](CO)N2 | . | -58 | -47 | . | .
COc1ccc(NC(=O)CSc2nc3ccc(Nc4nc(N5CCOCC5)nc(N5CCOCC5)n4)cc3s2)cc1 | -50* | 50 | . | 56* | 15
C[C@H](CO)N1C[C@H](C)[C@H](CN(C)Cc2ccccn2)Oc2cc(-c3ccc(C#N)cc3)ccc2S1(=O)=O | . | 12 | 9 | . | .
C[C@@H]1CN([C@H](C)CO)C(=O)c2cc(NC(=O)Nc3ccc(C(F)(F)F)cc3)ccc2O[C@@H](C)CCCCO[C@H]1CN(C)S(=O)(=O)c1cn(C)cn1 | . | 12 | 11 | . | .
Cc1ccc(-c2ccc(/C=C3\C(=O)ON=C3c3ccccc3)o2)c([N+](=O)[O-])c1 | 1 | . | . | 52* | 95*
COc1ccc(S(=O)(=O)N(C)C[C@@H]2OCCCC[C@H](C)Oc3ccc(NS(=O)(=O)c4ccc(Cl)cc4)cc3C(=O)N([C@@H](C)CO)C[C@@H]2C)cc1 | . | 64* | -8 | . | .
C[C@H](CO)N1C[C@H](C)[C@H](CN(C)C(=O)CN(C)C)Oc2cc(C3=CCCCC3)ccc2S1(=O)=O | . | . | 0 | . | .
O=C(Nc1ccccc1F)N1C[C@@H]2N[C@H](C1)C2c1ccc(/C=C/c2ccccc2)cc1 (stereo partly specified) | . | -51 | -21 | . | .
CC(C)(C)OC(=O)CC[C@]12N=C(c3ccc(OCCCO)cc3)O[C@H]1c1ccccc1CN(C(=O)c1ccccc1)C2=O | . | 33 | 0 | . | .
COc1cc(/C=C2\SC(=N)N(c3ccc(F)cc3)C2=O)ccc1O | -40 | 20 | 0 | 62* | 19
O=C(C[C@@H]1CC[C@H](NC(=O)Nc2ccccc2F)[C@H](CO)O1)NCc1ccccc1 | . | 1 | -2 | . | .
CN(C)CCCNC(=S)NCC(c1ccc(Cl)cc1Cl)c1c[nH]c2ccccc12 (stereo unspecified) | -2 | 29 | 62* | 18 | 12
O=C(C1CCCC1)N1CC2(C1)[C@H](c1ccccc1)[C@H](CO)N2CC1CC1 | . | 1 | 9 | . | .
O=C(CSCc1ccc([N+](=O)[O-])cc1)NC1CC1 | 8 | 4 | 83* | -6 | 13
CO[C@@H]1CN(C)C(=O)c2ccc(NC(=O)C3CCOCC3)cc2OC[C@H](C)N(C)C[C@@H]1C | . | -8 | -2 | . | .
COc1ccc2c(/C=C/c3cc[n+](C)cc3)c[nH]c2c1 | 15 | 37 | 33 | -33 | 12
Cc1ccc(C(=O)c2cc([N+](=O)[O-])ccc2N2CCCCC2)cc1 | -37 | 88* | . | 45 | 29
Cc1ccc(S(=O)(=O)Nc2ccc3c(c2)C(=O)N([C@H](C)CO)C[C@H](C)[C@H](CN(C)C(=O)c2ccccc2)OCCCC[C@H](C)O3)cc1 | . | 96* | -6 | . | .
C/C=C/c1ccc(C2[C@H]3CNC[C@@H]2N3S(=O)(=O)c2cccc(OC)c2)cc1 (stereo partly specified) | . | -5 | -5 | . | .
SMILES | KKLEB tox | PAX8 reporter | EWS-Fli block | CF NFkB block | HIF-2a block
CCCC(=O)Nc1ccc2c(c1)OC[C@@H](C)N(C(=O)c1ccccc1F)C[C@H](C)[C@H](OC)CN(C)C2=O | . | . | -2 | . | .
COC(=O)C1=C(CN2CCCc3ccccc32)NC(=O)NC1c1ccc(F)cc1 (stereo unspecified) | -4 | . | . | -29 | 63*
Cc1cc(NC(=O)/C=C/c2cccc(Cl)c2)n(-c2nc3ccccc3[nH]2)n1 | -56* | -20 | . | 54* | -71
CC(C)(C)OC(=O)NCc1ccc(CNC(=O)c2[nH]cnc2C(=O)N[C@@H](Cc2ccccc2)C(=O)OC(C)(C)C)cc1 | -14 | 76* | 21 | -28 | 16
COc1ccc(C(=O)NCc2cc(C)nc3ccccc23)cc1 | -21 | 37 | 53* | 19 | -38
COc1cccc(-c2ccc([C@H]3[C@@H](CO)N(C(=O)Cc4ccccc4)[C@H]3C#N)cc2)c1 | . | 91* | 4 | . | .
CN1C(=O)c2cc(NC(=O)c3cccc(Cl)c3)ccc2OC[C@@H]2O[C@H](CC(=O)NC3CCCCC3)CC[C@@H]21 | . | 76* | 15 | . | .
Cc1ccc2nc(-c3ccc(NC(=O)COC(=O)c4ccc(Br)o4)cc3)sc2c1 | -15 | -51 | . | -12 | -57
O=C(Nc1ccc2cn[nH]c2c1)c1c(Cl)cccc1Cl | -4 | 14 | -10 | 4 | 7
COc1ccccc1-c1ccc(=O)n(CC(=O)NCc2ccco2)n1 | 2 | 5 | -11 | 0 | -2
C[C@H]1CCCCO[C@H](CN(C)CC2CCCCC2)[C@@H](C)CN([C@@H](C)CO)C(=O)c2cc(NC(=O)C3CCCCC3)ccc2O1 | . | -2 | 14 | . | .
COc1ccc(S(=O)(=O)Nc2ccc3c(c2)C(=O)N([C@H](C)CO)C[C@@H](C)[C@H](CN(C)S(=O)(=O)c2ccc(C)cc2)OCCCC[C@@H](C)O3)cc1 | . | 67* | 9 | . | .
C[C@@H]1CN([C@@H](C)CO)C(=O)c2cc(NC(=O)Nc3ccc(C(F)(F)F)cc3)ccc2O[C@@H](C)CCCCO[C@H]1CN(C)Cc1ccc2c(c1)OCO2 | . | 83* | -2 | . | .
Cc1cccc(S(=O)(=O)N2C[C@@H](O)COC[C@@H]3O[C@@H](CC(=O)Nc4ccc(-c5ccccc5)cc4)CC[C@H]32)c1 | . | 84* | 4 | . | .
CSc1ccccc1NC(=O)COc1ccc(Cl)cc1Cl | 2 | -29 | 10 | -1 | -186
CCC(=O)Nc1ccc2c(c1)C(=O)N(C)[C@@H]1CC[C@@H](CC(=O)N3CCc4ccccc4C3)O[C@H]1CO2 | . | -12 | -8 | . | .
C[C@@H]1CCCCO[C@H](CN(C)C(=O)Nc2ccc(C(F)(F)F)cc2)[C@@H](C)CN([C@@H](C)CO)C(=O)c2cc(NS(=O)(=O)c3ccc(Cl)cc3)ccc2O1 | . | 92* | 0 | . | .
COC(=O)[C@]1(CCS(=O)(=O)c2ccccc2)N=C(c2ccc(OCCCO)cc2)O[C@@H]1c1ccccc1CN=[N+]=[N-] | . | 95* | 27 | . | .
C[C@H]1CN([C@@H](C)CO)C(=O)c2cc(C#Cc3ccccc3F)cnc2O[C@@H]1CN(C)S(=O)(=O)c1ccccc1F | . | . | 3 | . | .
O=C(Nc1ccc(Cl)c(Cl)c1)Nc1ccc(N2CCCC2)c(S(=O)(=O)Nc2ccccc2Cl)c1 | -54* | 32 | . | 62* | -21
C=CCN1C(=O)C2C(C(=O)NCc3ccccc3)C3C=CC2(O3)C1C(=O)NC(C)(C)C (stereo unspecified) | 4 | . | . | -17 | 16
